This is a sample that favours compounds with a hit; in the whole collection about 3.7% have one here.
ClpP mod: qHTS Assay for Activators of ClpP | ATP-dependent Clp protease proteolytic subunit (Bacillus subtilis (strain 168)), P80244 | purified B. subtilis ClpP, FRET peptide cleavage, 20 min | Potency, µM (highest dose often 57.5 µM), for inactives: at the highest dose activity change, negative = active | hit rate 1.9% among 340,000 | AID 651965, 2013; active = well fitted falling curve with a large enough effect; inconclusive = small, poorly fitted or top-dose-only effect; inactive = no such curve, though single readings can be large or run the other way; also: potency is read from the fitted curve at half-maximal effect; the source files actives as falling curves though it sought activators and does not explain the sign; nearly all actives have a fitted effect of over 65% in size
Target sequence (P80244 whole entry, looked up): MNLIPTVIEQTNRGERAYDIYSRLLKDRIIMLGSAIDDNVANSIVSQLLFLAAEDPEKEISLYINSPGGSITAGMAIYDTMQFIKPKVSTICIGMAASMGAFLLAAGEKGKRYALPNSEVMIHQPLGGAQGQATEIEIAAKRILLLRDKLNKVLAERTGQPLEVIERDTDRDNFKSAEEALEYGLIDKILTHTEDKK
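FRET quenching reversal measured ClpP activation: 10 microg/mL B. subtilis ClpP at pH 8 with the FRET-FV decapeptide, read at 430 nm after 320 nm excitation. The 20-min minus 0-min signal was scaled between DMSO/no-enzyme wells and ADEP (5.8 microM final).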
Nrf2 activator: qHTS of Nrf2 Activators; AREc32 ARE-luciferase reporter (MCF7-derived line), luminescence, 24 h; Potency, µM (series often up to 46.1 µM), inactives show top-dose activation, most hits filed as activators; hit rate 0.31% among 410,000; AID 624171, 2012; also: potency is read from the fitted curve at half-maximal effect; % of control where 0% means no effect; nearly all actives have a fitted effect of over 65% in size
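Luciferase luminescence (Steady-Glo, 30 min at room temperature) served as the read-out of ARE activation in AREc32 cells treated with compounds for 24 hr at 37 deg C.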
miR-21 reporter: qHTS Assay for Modulators of miRNAs and/orActivators of miR-21; Potency, µM (top dose mostly 38.3 µM), without a hit: at the highest dose activity change, positive = activation, usual class: activators; AID 2288, 2010; 340,000 tested, under 10 active; HeLa miR-21 FLuc reporter, luciferase, 48 h;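 also: % of control where 0% means no effect; miR-21 action dims this reporter so a rising signal means less miR-21 action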
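Compounds were titrated across several concentrations (up to approximately 40 uM) and incubated 48 hours with HeLa miR-21-FLuc reporter cells (miR-21 target sequence downstream of FLuc, endogenous miR-21). Readout was firefly luciferase luminescence after lytic detection reagent.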
Nrf2 inh: Nrf2 qHTS screen for inhibitors | A549 ARE-Fluc reporter, luciferase luminescence, 18-24 h | Potency, µM (highest dose often 46 µM), inactives show at the highest dose activity change, negative = inhibition, hits mostly inhibitors | hit rate 2.1% among 360,000 | AID 504444, 2011; also: potency is read from the fitted curve at half-maximal effect; % is scaled to controls: 0 for no effect and ±100 for the full control effect; nearly all actives have a fitted effect of over 60% in size
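Cells were seeded and rested 2 h, then exposed to compounds for 18-24 h. CellTiter-Fluor was read first as a viability measure. BugLite was added 15 min before the final luminescent read of ARE-luciferase activity in A549 cells.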
IL2 activator: qHTS of IL-2 Activators; AID 652025, 2013; hit rate 0.065% among 360,000; IL-2 activation reporter assay, cell-based qHTS; stimulated with anti-CD3/CD4/CD28 beads; in transgenic mouse T cells; activation, % (series mostly up to about 46 µM); in the data active = activation above about 50%; inconclusive = mostly about 30% to 49%; also: 0% is about no effect
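Readout is EGFP and DsRed signal by fluorescent plate cytometry after 18 h at 37 degrees C. Transgenic mouse T cells (750/well) received compound for 60 min before bead stimulation (anti-CD3, anti-CD4, anti-CD28); memory T cells served as non-tolerant control.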
A549 tox: Nrf2 qHTS screen for inhibitors: counterscreen for cytotoxicity. Potency, µM (titrated, usually from 46 µM), without a hit: top-dose activity change, negative = cytotoxicity, most hits filed as inhibitors. A549 ARE-Fluc cells, CellTiter-Fluor viability, 18-24 h. hit rate 0.16% among 390,000; also: potency is read from the fitted curve at half-maximal effect; % is scaled to controls: 0 for no effect and ±100 for the full control effect
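Cytotoxicity counterscreen: CellTiter-Fluor fluorescence was measured in A549 ARE_Fluc cells after 18-24 h of compound exposure in a concentration series. The subsequent BugLite luminescent read reports ARE-luciferase activity.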
* marks the source's active call; other numbers are inactive results; ? = inconclusive; . = not tested or not shown; ! = not confirmed by another sample; [ ] = dose if it differs, or a comment. Unless noted, calls follow the shape of the dose curve; as a rule, active = well fitted curve in the direction sought with a large enough effect; inconclusive = small, poorly fitted or top-dose-only effect, or another doubt; inactive = no such curve, though single readings can be large; an effect the other way counts as inactive or inconclusive.

SMILES | ClpP mod | Nrf2 activator | miR-21 reporter | Nrf2 inh | IL2 activator | A549 tox
COCCCNC(=O)CCCn1c(SCC(=O)c2ccc(F)cc2)nc2c(sc3ccccc32)c1=O | -10.8% | 0.3% | -3.5% | 7.0% | . | 6.4%
CC1(C(=O)Nc2cccc(-n3cnnn3)c2)Cc2ccccc2C(=O)O1 (stereo not drawn) | 35.5µM* | 4.8% | . | -9.7% | -3.1 | -4.9%
CC(=O)N1CCc2cc(Br)cc(S(=O)(=O)N3CCN(c4cc(C)ccc4C)CC3)c21 | -2.7% | 0.1% | 14.2% | 8.8%[9.27 µM] | . | 1.3%
COc1ccc(Cl)cc1NC(=O)Cn1ccn(Cc2ccc(C)cc2)c(=O)c1=O | 65.9% | 2.2% | -64.8% | ? | . | -11.0%
Cn1c(SCc2ccc(F)cc2)nc2ccc(C(=O)NCc3cccc(Cl)c3)cc21 | 2.0% | 0.0% | ? | 20.6µM* | . | -6.5%
CC(=O)Nc1ccc(NC(=O)c2ccc(OCc3c(C)noc3C)cc2)cc1 | . | -0.4% | . | -5.7% | -0.3 | 0.5%
COC(=O)c1ccccc1NC(=O)c1ccc(COc2cc(C)cc(C)c2)o1 | 20µM*! | 0.1% | -15.3% | -17.5% | 1.0 | -4.2%
O=C(Nc1ccc(F)cc1)N1CCCN(c2nccc(C(F)(F)F)n2)CC1 | 1.0% | -0.6% | -1.2% | 11.6µM* | -0.5 | ?
CCc1ccc(C2c3c(n[nH]c3C)C(=O)N2c2ccc(C)cc2)cc1 (stereo not drawn) | 1.3% | 7.5% | 1.3% | -24.7% | . | -10.4%
COc1ccc(NC(=O)C(Cc2ccccc2)NS(=O)(=O)c2ccc3c(c2)CCN3C(C)=O)cc1 (stereo not drawn) | 1.0% | 0.2% | -9.5% | -16.9% | . | -3.2%
Cc1ccc2oc(-c3ccc(C)c(NC(=O)c4ccc(-c5ccccc5[N+](=O)[O-])o4)c3)nc2c1 | -0.9% | 4.9% | -65.0% | ? | . | -5.8%
Cn1c(=O)n(C)c2cc([N+](=O)[O-])c(N3CCN(C(=O)c4ccccc4Br)CC3)cc21 | . | 3.5% | 19.1% | 18.4µM* | -2.4 | ?
CC12CCC(=O)N1c1c(sc3nc(N4CCOCC4)c4c(c13)CCCC4)C(=O)N2 (stereo not drawn) | 25.1µM* | -0.8% | -2.6% | -0.2% | -0.1 | -3.7%
Cc1ccccc1C(=O)OCC(=O)NCc1ccco1 | -1.3% | ? | . | 14.9% | 0.5 | 1.4%
CCN(CC)c1ccc(S(=O)(=O)N2CCOCC2)cc1NC(=O)CSc1ccccc1 | -17.6% | 2.1% | . | -15.3% | -5.5 | 0.3%
Cc1ccc(C(=O)c2oc3ccccc3c2NC(=O)c2cc(-c3cc(C)ccc3O)n[nH]2)cc1 | 2.5% | 2.9% | -2.7% | 25.9µM* | -2.8 | -26.2%
O=C(NC1CCCc2c1cnn2-c1cc(F)cc(F)c1)c1ccncc1 (stereo not drawn) | 1.1% | -1.0% | 4.4% | -4.8% | -0.9 | 8.1%
CC(C)(C)C(=O)N(Cc1ccc(Cl)cc1)c1cnccn1 | -1.9% | 0.1% | 9.3% | 18.4µM* | -1.9 | -1.2%
CO/N=C/c1ccc(N2CCN(C(=O)c3ccc(F)cc3)CC2)c([N+](=O)[O-])c1 | -1.0% | -0.4% | 14.0% | 10.3µM* | 4.3 | -25.2%
COc1ccc2[nH]c(C)c(CN3CCC(C)CC3)c(=O)c2c1 | 10µM* | -0.9% | -1.0% | 10.7% | -0.4 | -2.6%
COc1ccc(CNc2ncnc3sccc23)cc1 | . | 2.2% | 22.7% | 10.3µM* | -3.8 | -1.1%
CCC(C)Nc1ccc(NC(C)CC)cc1 (stereo not drawn) | -1.6% | -2.8% | . | 0.0731µM* | -0.4 | 0.146µM*
COc1ccc(NC(=O)c2c(N)c(C(=O)c3ccc(C)cc3)n3ccccc23)cc1OC | 4.2% | -1.0% | -9.3% | ? | . | -0.7%
CCn1c(SCc2ccccc2)nnc1-c1nonc1NC(C)=O | 0.3% | 0.3% | 7.0% | 0.8% | . | 10.1%
Cc1c(C(=O)/C=C/c2cccs2)oc2ccc(F)cc12 | 1.1% | 7.94µM* | -15.2% | ? | -1.6 | 1.6%
SMILES | ClpP mod | Nrf2 activator | miR-21 reporter | Nrf2 inh | IL2 activator | A549 tox
COc1ccccc1Cn1c(CNS(=O)(=O)c2ccc(Cl)s2)nc2cccnc21 | -10.9% | 2.8% | -1.5% | . | . | -10.1%
COc1ccc(OC)c(NC(=O)CSC2=Nc3ccccc3C3=NC(CCC(=O)NCCc4ccccc4)C(=O)N23)c1 (stereo not drawn) | 0.3% | 5.0% | -3.3% | . | . | 2.5%
CCCc1nc(N2CCOCC2)c(C#N)c2c1CCCC2 | 31.6µM* | -0.3% | -6.6% | -6.7% | 0.5 | -9.3%
Cc1ccc(NC(=O)Cn2c(=O)oc3cc(S(=O)(=O)N4CCCCCC4)ccc32)cc1Cl | 0.3% | -1.2% | -8.1% | . | . | -25.1%
COc1ccc(NS(=O)(=O)c2cc(NC(=O)/C=C/c3cccs3)ccc2N2CCOCC2)cc1 | 28.2µM* | 3.5% | 2.1% | ? | 0.6 | -15.8%
O=C(COc1ccc(NC(=O)c2cccs2)cc1)c1ccc(F)cc1 | -2.4% | 3.0% | -6.5% | 16.4µM* | -3.2 | -18.5%
O=C(NC1C2CC3CC(C2)CC1C3)c1ccc2c(c1)OCO2 (stereo not drawn) | 20µM* | 2.1% | -34.7% | 1.1% | -0.9 | -12.0%
COc1ccc(-c2ccc(=O)n(CC(=O)NCc3ccco3)n2)cc1 | 25.1µM* | 24.7% | -10.0% | 7.6% | 0.2 | -2.2%
Cn1c(=O)cc(SCC(=O)N2CCCC2)c2ccccc21 | 28.2µM* | 0.7% | 0.1% | -12.6% | 0.1 | 6.4%
COC(=O)c1ccccc1NC(=O)CSc1nc(-c2ccccc2)cc(C(F)(F)F)n1 | -18.4% | 5.6% | 4.5% | ? | . | 1.0%
O=C(c1ccc2ncsc2c1)N1CCN(c2nc3ccccc3s2)CC1 | -0.5% | 2.3% | 17.4% | 18.4µM* | 0.1 | -18.5%
CCS(=O)(=O)N1CCc2cc(C(=O)NCCc3ccc(OC)c(OC)c3)ccc21 | -6.5% | 0.6% | 2.1% | 18.4µM* | . | ?
O=C(CSc1oc(-c2ccco2)nc1S(=O)(=O)c1ccc(Br)cc1)c1ccccc1 | -3.5% | 4.6% | -5.8% | 4.8%[9.27 µM] | . | 12.6%
Cc1ccc(S(=O)(=O)C(C#N)c2nc3ccccc3nc2N2CCN(C)CC2)cc1 (stereo not drawn) | -2.4% | -0.1% | 22.6% | 12.0% | 0.6 | -15.1%
CCc1ccc(C(=O)Nc2ccc(OC)c(S(=O)(=O)N3CCOCC3)c2)cc1 | . | 3.4% | 18.6% | ? | -0.9 | -12.1%
O=C(Cn1c(=O)c2cccn2c2ccc(F)cc21)NCc1cccc(Cl)c1 | ? | 0.3% | 26.3% | 10.9% | . | -3.6%
Cc1cc(C)c(Cn2c(=O)n(CCCCC(=O)NCc3ccccc3Cl)c(=O)c3ccccc32)c(C)c1 | -7.6% | -0.8% | -0.4% | -4.6% | . | -9.1%
CCOC(=O)c1ccc(NC(=O)CCc2c(C)nc3cc(-c4ccc(OC)cc4OC)nn3c2C)cc1 | -15.6% | 0.5% | -0.6% | 4.5% | . | -2.9%
c1ccc(-c2nc3c(ccc4ccccc43)[nH]2)nc1 | 28.2µM* | 5.6% | -28.4% | ? | -0.4 | 3.0%
